# Bioassay records deposited in PubChem BioAssay by several laboratories.
# Compounds with a hit are over-represented: about 4.7% of the library has one in this group of screens.
# proKLK7 act = activators of human kallikrein-7 zymogen; P49862; purified proKLK7, EDANS-DABCYL substrate fluorescence; 100% is mature enzyme control, 0% vehicle; activation, % at 7 µM; 0.9% of 370,000 active;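 active = activation above the mean of all tested compounds plus 3 SD, computed per campaign excluding outliers beyond control limits, cut at about 13% in these data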
# MPTP block = inhibitors of mitochondrial permeability transition pore. isolated mouse mitochondria, Ca2+ swelling absorbance, 30 min. inhibition, % at 10 µM. 1.4% of 360,000 active. AID 602449;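 active = inhibition of 50% or more, scaled per plate between neutral and stimulator controls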
# DSG3 Ab inh = blocks pemphigus antibody binding to human desmoglein-3 | DSG3-coupled beads, scFv-anti-DSG3-GFP binding, flow cytometry; hits give low values | binding (percent of control), % at 10 µM | 0.48% of 310,000 active;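 active = binding more than 3 SD below its plate's average and above zero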;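 note: hits lower antibody fragment binding to DSG3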
# ADAM17 inh = ADAM17 inhibition, QFRET primary screen. inhibition, % at 6.95 µM. 0.83% of 370,000 active. P78536. recombinant ADAM17, EDANS/DABCYL FRET peptide cleavage;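 active = inhibition above the mean of compounds lying between control limits plus 3 SD, set per campaign, cut at about 8.5% in these data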
# Target sequence (P78536 215-824 limits assumed): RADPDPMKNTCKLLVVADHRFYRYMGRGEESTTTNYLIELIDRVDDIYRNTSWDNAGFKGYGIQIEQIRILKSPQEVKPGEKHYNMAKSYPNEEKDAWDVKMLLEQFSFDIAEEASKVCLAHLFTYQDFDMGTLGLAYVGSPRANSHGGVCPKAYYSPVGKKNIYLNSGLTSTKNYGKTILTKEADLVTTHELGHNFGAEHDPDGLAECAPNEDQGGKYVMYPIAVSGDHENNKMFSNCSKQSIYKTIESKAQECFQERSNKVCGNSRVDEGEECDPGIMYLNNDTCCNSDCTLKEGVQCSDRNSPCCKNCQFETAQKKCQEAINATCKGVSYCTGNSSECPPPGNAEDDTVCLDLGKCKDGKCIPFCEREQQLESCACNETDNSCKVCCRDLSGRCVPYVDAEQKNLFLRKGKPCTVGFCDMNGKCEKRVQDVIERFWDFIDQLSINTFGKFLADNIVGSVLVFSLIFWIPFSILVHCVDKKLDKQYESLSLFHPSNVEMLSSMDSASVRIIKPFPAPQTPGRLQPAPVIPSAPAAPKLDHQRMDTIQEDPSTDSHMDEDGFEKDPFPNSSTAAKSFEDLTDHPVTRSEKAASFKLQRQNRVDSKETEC
# ADAM10 inh = ADAM10 inhibition, QFRET primary screen; O14672; AID 720582; 0.62% of 370,000 active; recombinant ADAM10, EDANS/DABCYL FRET peptide cleavage, 3 h; inhibition, % at 7 µM;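 active = inhibition above a per-campaign cutoff equal to the mean of compounds falling between control-based bounds plus 3 SD, cut at about 20% in these data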
# rCAG RNA binder = r(CAG) repeat RNA binding | TO-PRO-1 dye displacement fluorescence | inhibition, % at 3 µM | 1.3% of 370,000 active | AID 651821;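 active = inhibition above the plate cutoff, the mean of all test compounds on that plate plus 3 SD, cut at about 35% in these data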;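 note: higher means more dye released from RNA so lower well fluorescence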
# ADAM10 confirm = confirmation of inhibitors of human ADAM10; shares compounds with ADAM10 inh; ADAM10 QFRET peptide cleavage, EDANS fluorescence; inhibition, % at 6.95 µM; 1% of 2,100 active;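 active = inhibition above about 20% chosen separately for each screening run, limit read from the data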
# ADAM17 ctr = inhibits human ADAM17 in ADAM10 exosite counter-screen. shares compounds with ADAM10 inh. ADAM17 QFRET peptide cleavage, EDANS fluorescence. inhibition, % at 6.95 µM. 0.5% of 2,100 active. AID 743214;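 active = mean triplicate inhibition above the solvent-only control wells' mean plus 3 SD, cut at about 12% in these data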
# Hits are given with their value; n = inactive; u = inconclusive; x = not tested or not shown.
SMILES,proKLK7 act,MPTP block,DSG3 Ab inh,ADAM17 inh,ADAM10 inh,rCAG RNA binder,ADAM10 confirm,ADAM17 ctr
COC(=O)c1cc(=O)nc(NN=Cc2ccccc2O)s1,n,x,x,n,n,n,x,x
COc1ccc2cc(C=NS(=O)(=O)c3ccc(C)cc3)n(C)c2c1,n,n,n,n,n,n,x,x
CCOc1ccc2[nH]c(=O)c(CN(CCCN3CCOCC3)Cc3nnnn3Cc3ccc(OC)cc3)cc2c1,n,n,n,n,n,n,x,x
COc1ccc(C2CC3CN(C4CCCCC4)C(=O)C3N2C)cc1 (stereo not given),n,x,x,n,n,n,x,x
CN(Cc1ccccc1)C(=O)c1[nH]cnc1C(=O)N[C@@H](Cc1ccccc1)C(=O)OC(C)(C)C,n,n,n,n,22.9,n,n,n
CC1CCCCC1NC(=O)C1CC(=O)N(Cc2ccccc2)C1 (stereo not given),n,n,n,n,53.7,n,n,n
Cc1ccc(-n2c(N)c(S(=O)(=O)c3ccccc3)c3nc4ccccc4nc32)cc1,n,n,n,n,n,n,x,x
N#Cc1nc(COc2cccc(Cl)c2)oc1NCc1ccncc1,n,n,u,n,n,n,x,x
CC1CC(C)CN(C(=S)SCc2nc(N)nc(Nc3ccccc3)n2)C1 (stereo not given),n,n,n,n,28.5,n,n,n
Fc1ccc(NCc2nnc(SCc3ccccc3)o2)cc1,n,n,n,n,n,n,x,x
CC(=O)Nc1ccc(-c2cn3ccsc3n2)cc1,n,n,n,n,n,n,x,x
O=C(Nc1ccccc1N1CCCC1)c1ccccc1Cl,n,n,n,n,23.0,n,n,n
Cc1nc2cc(NC(=O)c3ccc(Cl)cc3)ccc2n1C,n,n,n,n,22.9,n,n,n
COc1ccccc1CNC1CCCc2ccccc21 (stereo not given),n,n,n,n,n,n,x,x
Cc1ccc(Sc2ncccc2COC(=O)Nc2ccccc2)cc1,n,n,x,n,21.8,n,n,n
C[C@H](CO)N1C[C@H](C)[C@H](CN(C)S(=O)(=O)c2cccs2)Oc2ncc(-c3cc4ccccc4o3)cc2C1=O,n,n,n,n,n,n,x,x
CCC(NS(=O)(=O)c1ccc(C)cc1)C(=O)N1CCN(c2ccccn2)CC1 (stereo not given),n,n,n,n,80.3,n,n,n
Cc1cccc(OCCNC(=O)c2ccc(Oc3ccc(C(F)(F)F)cc3[N+](=O)[O-])cc2)c1,n,n,n,n,25.6,n,n,n
CN(CC(=O)Nc1ccc(Cl)c(C(F)(F)F)c1)C(=O)Cc1c[nH]c2ccccc12,n,n,n,n,25.1,n,n,n
O=C(NCc1cccs1)C1CC(=O)N(Cc2ccccc2)C1 (stereo not given),n,n,n,n,n,n,x,x
O=[N+]([O-])c1ccc(Nc2ccccc2O)c2nonc12,n,n,n,n,20.5,n,n,n
OC(c1ccccc1)(c1ccccc1)c1ncc[nH]1,n,n,n,n,n,n,x,x
Cc1ccc(S(=O)(=O)N(C)C[C@@H]2OCCCC[C@H](C)Oc3ccc(NC(=O)Nc4ccc(F)cc4)cc3C(=O)N([C@H](C)CO)C[C@H]2C)cc1,n,n,x,n,23.3,n,n,n
COc1ccc(CCN(C)Cc2c(O)ccc3cc(Br)ccc23)cc1OC,n,n,n,n,n,n,x,x
O=S(=O)(N[C@@H]1CCCC[C@H]1N1CCOCC1)c1ccc(Cl)cc1,x,x,x,n,n,x,x,x
SMILES,proKLK7 act,MPTP block,DSG3 Ab inh,ADAM17 inh,ADAM10 inh,rCAG RNA binder,ADAM10 confirm,ADAM17 ctr
O=C(COC(=O)C1CCN(c2ccc(C(F)(F)F)cn2)CC1)Nc1ccc(Cl)cc1,n,n,n,n,26.8,n,n,n
O=C(NCC1CCCO1)C(=O)N/N=C/c1ccc(OCc2ccccc2Cl)cc1 (stereo not given),n,n,x,n,n,n,x,x
CCOc1ccc(N2CC(C(=O)Nc3cccc(S(=O)(=O)N4CCCCC4)c3)CC2=O)cc1 (stereo not given),n,n,n,n,21.9,n,n,n
CC(=O)Nc1ccc(NC(=O)CN2CCN(c3cccc(C(F)(F)F)c3)CC2)cc1,x,n,n,x,x,x,x,x
COC(=O)[C@]12C[C@H](CC(=O)N3CCC(c4ccccc4)CC3)C(=O)N(Cc3ccccc3)C1=C[C@H](COCc1ccccc1)O[C@@H]2C,n,x,x,n,23.9,n,n,n
CCCCC(=O)N(C)c1c(CC)nc2c(OCC(=O)N3CCOCC3)cccn12,n,n,x,n,n,n,x,x
COc1cc2c(cc1OC)CN(CC(=O)Nc1ccc(F)cc1)C(C(=O)O)C2 (stereo not given),n,n,n,n,n,n,x,x
CCCCNc1ccc2c(c1)OC[C@@H](Cc1ccccc1)NS2(=O)=O,n,x,x,n,n,n,x,x
O=S(=O)(c1ccc(OC(F)(F)F)cc1)N1CCC(O)(c2cccc(C(F)(F)F)c2)CC1,n,n,n,n,20.7,n,n,n
CC(C)n1nccc1N(Cc1ccc(Cl)cc1)S(=O)(=O)c1ccccc1,n,n,x,n,28.2,n,n,n
Cc1ccc(N2CCN(C(CCc3ccccc3)C(=O)Nc3c(C)cccc3C)CC2)cc1 (stereo not given),n,n,x,n,n,n,x,x
Cc1csc(NC(=O)c2cccc(Cn3nc(C)c(Br)c3C)c2)n1,n,n,x,n,20.0,n,n,n
CCNc1nc(NC(C)C)nc(SCCOc2ccc(C)cc2)n1,n,n,n,n,23.6,n,n,n
N#Cc1nc(COc2ccc(Br)cc2)oc1N1CCCC1,n,n,u,n,21.1,n,n,n
COC(=O)c1sc2ccccc2c1-n1cccc1C(=O)C(=O)Nc1ccc(OC)cc1,n,n,x,n,21.9,n,n,n
Cc1ccc(-n2c(COc3ccccc3)nnc2SCC(=O)Nc2ccc3c(c2)OCO3)cc1,n,x,x,n,19.8,n,n,n
COc1cc2c(cc1OC)[C@@H](NC(=O)CCc1ccccc1)[C@H](O)C2,n,n,n,n,n,n,x,x
CN(C)Cc1ccccc1CNC(=O)c1ccc(Cl)c(S(=O)(=O)NC2CC2)c1,n,n,n,n,n,n,x,x
C[C@@H]1CN([C@@H](C)CO)C(=O)CCCn2cc(nn2)CO[C@H]1CN(C)C(=O)Nc1ccc2c(c1)OCCO2,n,x,x,n,n,n,x,x
CC(C)(C)OC(=O)NCc1ccc(CNC(=O)c2nc[nH]c2C(=O)NCc2ccccc2)cc1,n,n,n,n,21.5,n,n,n
O=C(Nc1ccccc1)c1nc[nH]c1C(=O)NCc1ccccc1,n,n,n,n,24.1,n,n,n
